Bioassay records deposited in PubChem BioAssay by National Center for Advancing Translational Sciences (NCATS).
An excerpt weighted towards active compounds, which were near 8% of everything screened.
HT1080 IDH1KD tx – qHTS for induction of synthetic lethality in tumor cells producing 2HG: qHTS for the HT-1080-IDH1KD cell line; Potency, µM (doses to about 46.1 µM), inactives show at the highest dose activity, negative = toxicity, most hits filed as cytotoxic; 2% of 360,000 active; HT-1080 IDH1 knockdown viability, ATP luminescence, 48 h;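 further: 0% = DMSO wells and -100% = cell-free medium wells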
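CellTiter-Glo luminescence after 48 h compound exposure at 37 degrees C of IDH1-knockdown HT-1080 cells in 5% FBS RPMI. %Activity scaled between DMSO wells and cell-free media wells, with curves fitted and assigned curve classes.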
KB-3-1 cytotox – qHTS assay for MDR1-selective chemotherapeutics: Primary screen using the parental adenocarcinoma cell KB-3-1; KB-3-1 viability, CellTiter-Glo ATP luminescence, 72 h; Potency, µM (highest dose often 46.1 µM), actives largely listed as cytotoxic; 1.4% of 400,000 active; AID 1347075, 2019; further: on the % scale 0 is the no-effect control and ±100 the full control effect; nearly all actives have a fitted effect of over 60% in size
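Here the drug-naive KB-3-1 line serves as comparator for MDR sub-line selectivity; cells received compound titrations, 72 h at 37 °C, then CellTiter-Glo readout.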
MCF10A rereplic – A quantitative high throughput screen for small molecules that induce DNA re-replication in MCF 10a normal breast cells | MCF 10A DNA re-replication, Hoechst nuclear intensity, 48 h | Potency, µM (top dose mostly 46.1 µM), for the others: at the top dose activity, positive = re-replication, actives largely listed as activators | 2.9% of 350,000 active | AID 624296, 2012; further: % of control where 0% means no effect; nearly all actives have a fitted effect of over 50% in size
HT1080-NT tox – qHTS for induction of synthetic lethality in tumor cells producing 2HG: qHTS for the HT-1080-NT fibrosarcoma cell line | HT-1080-NT fibrosarcoma viability, CellTiter-Glo ATP luminescence, 48 h | Potency, µM (highest dose often 46.1 µM), for inactives: at the top dose activity, negative = less viability, hits mostly cytotoxic | 1.6% of 360,000 active | AID 686970, 2013;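 further: NT is the 2HG producing partner of a matched IDH1 knockdown line; 0% = DMSO-treated cells and -100% = media-only wells without cells; nearly all actives have a fitted effect of over 55% in size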
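Toxicity toward the 2HG-producing NT line was scored as %Activity, normalised to DMSO and no-cell wells, from CellTiter-Glo luminescence after 48 hours' treatment.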
KB-V1 cytotox – qHTS assay for MDR1-selective chemotherapeutics: Primary screen using the drug-selected MDR subline cells KB-V1; KB-V1 MDR cells viability, CellTiter-Glo, 72 h; Potency, µM (titrated, usually from 46.1 µM), hits mostly cytotoxic; 3.4% of 400,000 active; further: on the % scale 0 is the no-effect control and ±100 the full control effect; nearly all actives have a fitted effect of over 60% in size
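qHTS viability screen in drug-selected KB-V1 MDR cells: 72 h compound treatment at 37 degrees C, ATP luminescence end point.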
SW480 rerep – A quantitative high throughput screen for small molecules that induce DNA re-replication in SW480 colon adenocarcinoma cells; 1.8% of 340,000 active; SW480 DNA re-replication, Hoechst DNA content imaging, 48 h; Potency, µM (doses to about 46.1 µM), for inactives: at the top dose re-replication activation, hits mostly activators; further: % of control where 0% means no effect; nearly all actives have a fitted effect of over 55% in size
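Per well, 250 cells were exposed to pinned compound for 48 hr. Nuclear DNA was visualised with Hoechst (40 min, 37 C) and total object intensity recorded by fluorescence scanning.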
Numbers without * were called inactive; i = inactive; ? = inconclusive; / = no result shown; [ ] = another dose, or the depositor's remark. The call rests on the fitted dose curve; in most records, active means well fitted curve in the direction sought with a large enough effect; inconclusive means small, poorly fitted or top-dose-only effect, or another doubt; inactive means no such curve, though single readings can be large; an effect the other way counts as inactive or inconclusive. Potency means the concentration at half of the fitted maximal effect.

SMILES	HT1080 IDH1KD tx	KB-3-1 cytotox	MCF10A rereplic	HT1080-NT tox	KB-V1 cytotox	SW480 rerep
CCOc1ccc(-n2nnnc2SCC(=O)c2ccccc2)cc1	?	?	4.1µM*	?	?	?
CCOc1cc(S(=O)(=O)N2CCCC2)ccc1Cl	-2%	i	1µM*	2%	i	0.73µM*
Nc1nc(=S)c2[nH]cnc2[nH]1	1.3µM*	1µM*	?	2.3µM*	0.73µM*	19%
CCN1CCN(Cc2ccc(OC)c(OCc3ccccc3)c2)CC1	-1%	i	-11%	-1%	i	-2%
c1ccc(CNc2nc(NCc3ccccc3)c3ccccc3n2)cc1	7.3µM*	i	?	15µM*	?	-2%
O=C(Nc1ccc(NC(=O)c2ccc([N+](=O)[O-])o2)cc1Cl)c1ccco1	?	18µM*	9.2µM*	-13%	i	2.1µM*
c1cncc(-c2nc(NCCCN3CCOCC3)c3c4c(sc3n2)CCC4)c1	?	?	10%	18µM*	i	3%
Cn1c(=O)c2c(nc(NCc3ccco3)n2C)n(C)c1=O	-7%	i	-5%	8%	i	-1%
CC(C)(C)c1ccc(Cn2c(=O)cnc3ccccc32)cc1	7.3µM*	?	15µM*	9.2µM*	?	?
CCOC(=O)N1CCN(C(=O)c2cccc(S(=O)(=O)Nc3ccccc3Cl)c2)CC1	8%	i	0%	2%	18µM*	-4%
Cc1cc2cc(CN(Cc3ccco3)C(=S)NCC3CCCO3)c(=O)[nH]c2cc1C (configuration not stated)	10%	i	3%	2%	9.2µM*	13%
Cc1cc(C)n2ncc(/C(N)=N/OC(=O)Nc3ccccc3)c2n1	14%	i	1%	10%	i	-18%
Cc1ccc(NC(=O)CCn2c(=O)oc3ccccc32)c(C)c1	11%	i	-1%	17%	i	-2%
Cc1ccc(SCC(=O)OCC(=O)NCC2CCCCC2)cc1C	1%	i	1%	-1%	i	-15%
O=C1N/C(=N/S(=O)(=O)c2ccccc2)S/C1=C/c1cccnc1	-16%	i	?	?	?	2%
COC(=O)c1[nH]c2c(c1C)C(=O)CC(c1cccs1)C2 (configuration not stated)	1µM*	?	2.1µM*	1µM*	2.1µM*	?
Cc1ccc(S(=O)(=O)CCSc2nc(C)cc(C(F)(F)F)c2C#N)cc1	?	18µM*	?	?	13µM*	?
CCC(Sc1nc2n[nH]c(C)c2c(=N)n1-c1cccc(Cl)c1C)C(=O)N(CC)CC (configuration not stated)	-24%	i	15%	-7%	?	6%
COc1ccc(C(=O)C(C)Oc2cccc(NC(=O)c3cccc([N+](=O)[O-])c3)c2)cc1 (configuration not stated)	8%	i	-40%	4%	2.3µM*	1%
COc1cccc(/C=N/n2c(=S)n(C)c3ccccc32)c1OC	9%	i	5%	4%	i	-16%
Cc1nc(N)sc1-c1csc(Nc2cccc(O)c2)n1	-19%	i	3%	-12%	i	-7%
c1cnc(N2CCN(c3nc4ccccc4n4cnnc34)CC2)nc1	5%	?	-3%	2%	7.3µM*	-10%
CC1CCN(C(=S)Nc2ccc3nc4n(c(=O)c3c2)CCCCC4)CC1	-7%	i	?	-3%	6.5µM*	-4%
Nc1nc(NCC2CCCO2)nc(Nc2ccccc2)c1[N+](=O)[O-] (configuration not stated)	-8%	i	3%	1%	10µM*	1%
O=C(COC(=O)c1ccc(Cl)c(S(=O)(=O)N2CCCC2)c1)NC1CCCCC1	5%	i	-1%	8%	i	-32%
SMILES	HT1080 IDH1KD tx	KB-3-1 cytotox	MCF10A rereplic	HT1080-NT tox	KB-V1 cytotox	SW480 rerep
COc1ccccc1N(C(=O)c1snc(C(N)=O)c1N)C(C(=O)NCCC(C)C)c1ccco1 (configuration not stated)	-28%	i	-13%	6%	i	0%
CC(C)c1ccc(NC2CCCN(C(=O)CCCn3cncn3)C2)cc1 (configuration not stated)	0%	/	0%	4%	/	1%
Cc1ccc(CSc2ncnc3ccccc23)cc1	-1%	i	23%	-6%	i	17%
O=Cc1ccccc1OCc1ccc2c(c1)OCO2	?	?	?	?	i	18µM*
CCN1C(=O)CSC1=Nc1ccc(C(=O)O)cc1	12%	i	-13%	11%	i	7%
CC(OC(=O)c1ccco1)C(=O)Nc1nc(-c2ccccc2)cs1 (configuration not stated)	0%	i	-4%	0%	i	2%
Cn1nnc(NC(=O)c2cccc(F)c2)n1	-5%	i	-2%	-11%	i	-10%
CCn1nc(NC(=O)CC(C)C)c2cc3ccc(C)cc3nc21	-2%	i	?	-2%	i	?
C[N+](C)(C)CC(=O)N/N=C/c1c2ccccc2cc2ccccc12	1%	i	18µM*	-2%	?	30%
COc1cccc(C2=CC(c3cccc(OC)c3OC(F)F)n3nnnc3N2)c1 (configuration not stated)	-21%	i	?	-4%	i	?
Cc1ccc(C(=O)N/N=C/c2cc(C)n(-c3ccc(Br)cc3)c2C)cc1[N+](=O)[O-]	0%	i	10%	0%	?	1%
CCOc1ccccc1C(=O)Nc1ccsc1C(=O)OC	?	5.8µM*	7.3µM*	?	7.3µM*	5.8µM*
O=C(Cc1ccccc1[N+](=O)[O-])NCCC1=CCCCC1	2%	i	5%	0%	i	7%
Cc1c(Cl)c([N+](=O)[O-])nn1CCCC(=O)Nc1cccc(Cl)c1	8%	?	5%	14%	18µM*	-5%
CC(C)C(=O)NNc1ccccc1	-8%	i	4%	?	i	2%
